Records with an inconclusive call do not appear. Active and inactive are the calls of the source. The call rests on the fitted dose curve; in most records, active means well fitted curve in the direction sought with a large enough effect; inconclusive means small, poorly fitted or top-dose-only effect, or another doubt; inactive means no such curve, though single readings can be large or run the other way.
Molecular target: Pyruvate kinase PKM (Homo sapiens) (UniProt P14618)
Test: Secondary LDH Assay for Activators of Human Pyruvate Kinase M1 Isoform: for Probe SAR; further: % of control where 0% means no effect
Conditions: purified hPK-M1, LDH-coupled NADH fluorescence kinetic; series mostly up to 58.2 µM; activity change, negative = inhibition: at the top concentration
Outline: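 10 nM hPK-M1 coupled to 1 uM LDH, with 0.1 mM PEP, 4.0 mM ADP, 0.2 mM NADH, 50 mM Tris pH 8.0, 200 mM KCl, 15 mM MgCl2 (final). NADH fluorescence depletion followed kinetically 3-6 min; initial rates normalized to uninhibited controls.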

Pyruvate kinase PKM (Homo sapiens), sequence (P14618 whole entry, looked up, canonical isoform): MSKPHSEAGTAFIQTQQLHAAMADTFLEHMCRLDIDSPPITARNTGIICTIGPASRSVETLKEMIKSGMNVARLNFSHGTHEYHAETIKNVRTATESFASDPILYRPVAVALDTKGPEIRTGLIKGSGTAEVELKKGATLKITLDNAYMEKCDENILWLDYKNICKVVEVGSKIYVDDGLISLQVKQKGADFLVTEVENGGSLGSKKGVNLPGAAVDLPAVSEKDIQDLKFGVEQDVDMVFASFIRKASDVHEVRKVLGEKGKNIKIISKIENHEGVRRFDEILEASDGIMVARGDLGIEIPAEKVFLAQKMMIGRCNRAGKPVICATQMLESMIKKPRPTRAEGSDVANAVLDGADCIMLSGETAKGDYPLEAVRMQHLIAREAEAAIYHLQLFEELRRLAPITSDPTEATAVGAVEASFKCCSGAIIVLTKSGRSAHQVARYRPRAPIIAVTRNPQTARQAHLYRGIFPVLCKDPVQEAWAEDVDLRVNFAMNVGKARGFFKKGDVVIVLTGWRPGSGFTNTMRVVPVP

Activity change, negative = inhibition, inactive:
O=C1CCc2cc(S(=O)(=O)Nc3ccc(F)cc3)ccc2N1 -3.57%
Cc1ccc(NS(=O)(=O)c2ccc3c(c2)NC(=O)CO3)cc1C 15.7%
Cc1ccc(NS(=O)(=O)c2ccc3c(c2)CCC(=O)N3)cc1C 7.13%
Cc1ccc(NS(=O)(=O)c2ccc3c(c2)CCC(=O)N3)cc1 5.13%
O=C1c2ccccc2C(=O)N1c1ncccc1O 6.3%
Cc1ccc(NS(=O)(=O)c2ccc3c(c2)CCC(=O)N3)cc1F 0.152%
Cc1c(Cl)cccc1NS(=O)(=O)c1cc2c(cc1Cl)CCC(=O)N2 2.07%
O=C1CCc2cc(S(=O)(=O)Nc3ccc(-c4ccccc4)cc3)ccc2N1 3.36%
Cc1nc(-c2ccc(S(=O)(=O)Nc3ccc(C)c(C)c3)s2)cs1 19.5%
O=C1c2ccccc2C(=O)N1c1cc(=O)c2ccccc2[nH]1 2.86%
Cn1c2cc(S(C)=O)sc2c2cnn(Cc3cccc(N)c3)c(=O)c21 (centres undefined) 1.03%
O=C1c2ccccc2C(=O)N1c1noc2ccccc12 -6.06%
Cc1ccc2nc(-c3ccc(C)o3)c(Nc3ccc4c(c3)OCO4)n2c1 2.02%
Cc1ccc(NS(=O)(=O)c2ccc3c(c2)n(C)c(=O)n3C)cc1C -3.97%
Cc1ccc(NS(=O)(=O)c2ccc3c(c2)CCO3)cc1C 10.2%
O=C1CCc2cc(S(=O)(=O)NCc3ccccc3)ccc2N1 3.91%
Cc1ccc(NS(=O)(=O)c2cccc(F)c2)cc1C 4.61%
Cc1ccc2nc(-c3ccc(C)o3)c(Nc3ccc(Cl)cc3)n2c1 -22%
Cc1ccc(NS(=O)(=O)c2ccc(F)cc2)cc1C 2.07%

— PubChem BioAssay AID2620 (National Center for Advancing Translational Sciences (NCATS), 2010)
